Inconclusive results are not listed. Values without a mark were called inactive. Activity calls are given as the source filed them. Calls come from the whole dose curve. Square brackets hold non-standard residues; d marks the D form. Peptide text beside a SMILES is read from it. ξ: configuration not given here. d(hArg(Et2)) = CCN=C(NCC)NCCCC[C@@H](N)C(=O)O; hArg(Et2) = CCN=C(NCC)NCCCC[C@H](N)C(=O)O; Phe(4-Cl) = N[C@@H](Cc1ccc(Cl)cc1)C(=O)O; ξ2Nal = NC(Cc1ccc2ccccc2c1)C(=O)O; 3Pal = N[C@@H](Cc1cccnc1)C(=O)O; ξP = O=C(O)C1CCCN1
Experiment: Confirmatory qHTS to identify inhibitors of SARS-CoV-2 cell entry (AID 1645844); note: nearly all actives have a fitted effect of over 45% in size
Details: SARS-CoV-2 pseudotyped particle cell entry, luciferase; series mostly up to 57.2 µM; activity, negative = inhibition: at the top concentration
In short: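 Luminescence from a luciferase reporter, read 48 hr after pseudotyped-particle addition, gives entry signal, normalised to spike-bearing PP wells and bald PP lacking fusion protein wells. Cells are Expi293F stably expressing human ACE2, compound-pretreated 1 hr.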
% is set by controls: 0 for no effect and ±100 for the full control effect; potency is the fitted concentration of half-maximal effect.

Compound | Potency | activity, negative = inhibition
NCCNc1ccc(NCCN)c2c1C(=O)c1ccncc1C2=O | 1520 nM (active) | –
CCCCCCCCCCCCCCCCCCCCCC(=O)Nc1ccn([C@@H]2O[C@H](CO)[C@@H](O)[C@@H]2O)c(=O)n1 | – | 4.85% [at 33.8 µM]
CCNC(=NCCCC[C@H](NC(=O)[C@H](CC(C)C)NC(=O)[C@@H](CCCCN=C(NCC)NCC)NC(=O)[C@@H](Cc1ccc(O)cc1)NC(=O)[C@@H](CO)NC(=O)[C@H](Cc1cccnc1)NC(=O)[C@H](Cc1ccc(Cl)cc1)NC(=O)C(Cc1ccc2ccccc2c1)NC(C)=O)C(=O)N1CCCC1C(=O)N[C@H](C)C(N)=O)NCC (stereo not given in full) (Ac-[ξ2Nal][Phe(4-Cl)][3Pal][dS][dY][d(hArg(Et2))]L[hArg(Et2)][ξP][dA]-NH2) | 1210 nM (active) | –
O1[As]2O[As]1O2 | 19200 nM (active) | –
CO[C@@H]1[C@H](C)OC(O[C@H]2CC(Oc3cc4cc5c(c(O)c4c(O)c3C)C(=O)[C@@H](OC3C[C@@H](OC4C[C@H](OC6C[C@](C)(O)[C@@H](OC(C)=O)[C@H](C)O6)[C@@H](O)[C@H](C)O4)[C@H](O)[C@@H](C)O3)[C@H]([C@@H](OC)C(=O)[C@@H](O)[C@H](C)O)C5)O[C@@H](C)[C@H]2OC(C)=O)C[C@@H]1O (stereo not given in full) | 21.5 nM (active) | –
